# Bioassay records: PubChem BioAssay, National Center for Advancing Translational Sciences (NCATS)
# Rows were chosen to be rich in hits. Some 19% of all compounds tested hit in one or more screens of this group.
# TDP1 cell CPT: qHTS for Inhibitors of human tyrosyl-DNA phosphodiesterase 1 (TDP1): qHTS in cells in presence of CPT; Potency, µM (titrated, usually from 46.2 µM), without a hit: at the highest dose activity change, negative = growth inhibition, hits mostly inhibitors; chicken DT40 Tdp1-/-;hTDP1 cells + 20 nM CPT, ATP luminescence, 48 h; 420,000 tested, 12% active; AID 686979, 2013; further: potency means the concentration at half of the fitted maximal effect; nearly all actives have a fitted effect of over 55% in size
#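 Cell growth measured by CellTiter-Glo luminescence after a minimum 48 h, 37 C compound exposure with 20 nM CPT in Tdp1-knockout DT40 cells stably expressing hTDP1, seeded 400/well; qHTS titration format.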
# TDP1 cell noCPT: qHTS for Inhibitors of human tyrosyl-DNA phosphodiesterase 1 (TDP1): qHTS in cells in absence of CPT; AID 686978, 2013; 420,000 tested, 15% active; Potency, µM (top dose mostly 46.2 µM), inactives show at the top dose activity change, negative = growth inhibition, most hits filed as inhibitors; DT40 Tdp1-/- hTDP1 cells, no CPT, ATP luminescence, 48 h; further: potency means the concentration at half of the fitted maximal effect; nearly all actives have a fitted effect of over 55% in size
#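 Camptothecin absent (DMSO only). Human TDP1-complemented DT40 knockout cells, 400 cells/well, 37 °C for minimum 48 hr; ATP measured via CellTiter-Glo, 30 min dark incubation, luminescence.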
# IL1B secr inh: qHTS for Inhibitors of Inflammasome Signaling: IL-1-beta AlphaLISA Primary Screen; AID 743279, 2014; 360,000 tested, 4.7% active; THP-1 LPS/ATP IL-1B secretion, AlphaLISA, 16 h; active compounds read low; activity change, % at 57.5 µM; in the data active means activity change below about -50%; inconclusive means mostly about -30% to -49%
#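 Secreted IL-1B measured by AlphaLISA bead assay after 16 h compound exposure of THP-1 cells; compounds (final up to 57.5 uM) added 1 h before LPS (250 ng/mL) and ATP (1.25 mM) stimulation; lower signal means less secretion.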
# HT1080-NT tox: qHTS for induction of synthetic lethality in tumor cells producing 2HG: qHTS for the HT-1080-NT fibrosarcoma cell line. HT-1080-NT fibrosarcoma viability, CellTiter-Glo ATP luminescence, 48 h. Potency, µM (highest dose often 46.1 µM), for the others: at the top dose activity, negative = less viability, actives largely listed as cytotoxic. 360,000 tested, 1.6% active. AID 686970, 2013;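 further: NT is the 2HG producing partner of a matched IDH1 knockdown line; potency means the concentration at half of the fitted maximal effect; 0% = DMSO-treated cells and -100% = media-only wells without cells; nearly all actives have a fitted effect of over 55% in size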
#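 Luminescent CellTiter-Glo readout after 48 hours of compound exposure at 37 degrees C defined viability of HT-1080-NT cells. Activity was normalized to DMSO wells and cell-free media wells; concentration-response curves were fitted and assigned curve classes.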
# HT1080 IDH1KD tx: qHTS for induction of synthetic lethality in tumor cells producing 2HG: qHTS for the HT-1080-IDH1KD cell line; 360,000 tested, 2% active; AID 686971, 2013; HT-1080 IDH1 knockdown viability, ATP luminescence, 48 h; Potency, µM (top dose mostly 46.1 µM), without a hit: at the highest dose activity, negative = toxicity, hits mostly cytotoxic;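 further: potency means the concentration at half of the fitted maximal effect; 0% = DMSO wells and -100% = cell-free medium wells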
#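 % activity derives from luminescence (CellTiter-Glo), normalised to DMSO and no-cell wells. HT-1080-IDH1KD cells, 750/well, had 48 h compound exposure at 37 °C.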
# Numbers without * were called inactive; i = inactive; ? = inconclusive; . = not tested or not shown; [ ] = remark or other dose. Unless noted, the call rests on the fitted dose curve; in most records, active means well fitted curve in the direction sought with a large enough effect; inconclusive means small, poorly fitted or top-dose-only effect, or another doubt; inactive means no such curve, though single readings can be large; an effect the other way counts as inactive or inconclusive. Unless noted, on the % scale 0 is the no-effect control and ±100 the full control effect.
SMILES,TDP1 cell CPT,TDP1 cell noCPT,IL1B secr inh,HT1080-NT tox,HT1080 IDH1KD tx
CCCOc1cccc(C2C(C(=O)c3cccs3)=C(O)C(=O)N2Cc2cccnc2)c1 (centres undefined),?,16µM*,57,-16%,?
COC(=O)N(C)C[C@@H]1OCc2ccccc2-c2c(n(C)c3ccccc23)C(=O)N([C@H](C)CO)C[C@@H]1C,?,26µM*,-23,-8%,-5%
COc1ccc(C(CC(=O)Nc2ccc(C)c(C)c2)N2Cc3ccccc3C2=O)cc1OC (centres undefined),15µM*,21µM*,.,.,.
COc1cc(NC(=S)NC(=O)c2cc(C)cc(C)c2)ccc1NC(=O)c1cccs1,?,?,-19,22%,2%
N#CC1(NC(=O)COC(=O)c2cc(=O)[nH]c3ccccc23)CCCCC1,-12%,-12%,11,0%,0%
Cc1ccc(S(=O)(=O)N2CCCc3cc(NS(=O)(=O)c4cccc(Cl)c4)ccc32)cc1,21µM*,21µM*,.,.,.
COc1cc(-c2nnc3sc(C4CCCCC4)nn23)cc(OC)c1OC,16µM*,23µM*,-27,-8%,-23%
CCOC(=O)C1=CCN(S(=O)(=O)c2ccc(C)cc2)C1c1ccc(C)cc1 (centres undefined),?,?,87,-18%,-15%
CCOC(=O)c1cccc(NC(=O)CSc2nnc(C3CCCCC3)n2CC)c1,?,?,-10,8%,0%
O=c1cc(-c2ccccc2Cl)oc2cccc(O)c12,0%,-13%,15,12%,13%
Cc1ccc2nc(CNC(=O)c3cc(NC(=O)c4ccccc4)cc4ncn(C5CCCC5)c34)cn2c1,5%,-15%,.,.,.
O=C(Cn1c2ccccc2c(=O)c2ccccc21)Nc1ccccc1F,13µM*,?,-7,-2%,-24%
CCC(Sc1nc2cc(OC)c(OC)cc2c(=O)n1CCc1ccc(S(N)(=O)=O)cc1)C(=O)NCCOC (centres undefined),-18%,?,-2,1%,3%
CCOc1ccc(NC(=O)c2ccc(NC(=S)NC3CCCCC3)cc2)cc1,21µM*,?,-24,-22%,?
Cc1ccc(Cl)cc1-n1c(CCC(=O)O)ccc1-c1cccs1,11%,1%,.,.,.
COc1ccc(-c2oc3ncnc(NCCCN4CCOCC4)c3c2-c2ccc(OC)cc2)cc1,?,18µM*,?,?,?
COc1ccccc1CNS(=O)(=O)CCNC(=O)c1ccccc1,-9%,-14%,-3,-4%,18%
CCOc1ccccc1NC(=O)CCSc1nc2n[nH]c(C)c2c(=N)n1-c1ccccc1Cl,?,?,45,?,?
O=C(COc1ccccc1Cl)Nc1ccc2oc(=O)ccc2c1,13%,3%,-6,-20%,-6%
C[C@H](CO)N1C[C@H](C)[C@@H](CN(C)C(=O)OCc2ccccc2)OCc2cn(nn2)CCCC1=O,-9%,3%,11,8%,16%
OCCCNc1ncnc2oc(-c3ccccc3)c(-c3ccccc3)c12,?,16µM*,-24,?,?
CCc1[nH]nc2c1C(C1C=CCCC1)C(C#N)=C(N)O2 (centres undefined),23µM*,21µM*,-54*,-17%,-20%
CC1=C(C(=O)N2CCOCC2)CC(CC(=O)NCC2CCCCC2)C(=O)N1CCC1=CCCCC1 (centres undefined),?,?,-24,2%,-4%
CC(=O)N(C)c1ccc(NC(=S)Nc2cccc3ccccc23)cc1,23µM*,?,13,-7%,-8%
CCS(=O)(=O)c1ncc(Cl)c(C(=O)N2CCN(c3cccc(Cl)c3)CC2)n1,0.26µM*,0.21µM*,.,.,.
SMILES,TDP1 cell CPT,TDP1 cell noCPT,IL1B secr inh,HT1080-NT tox,HT1080 IDH1KD tx
O=C(N/C=N/O)C(c1ccccc1)c1ncc(C(F)(F)F)cc1Cl (centres undefined),0%,-1%,4,-1%,-2%
Cc1ccc(CC(=O)Nc2ccc(C(=O)N3CCOCC3)cc2)cc1,0%,-4%,i,13%,16%
CC(C)(C)[C@H]1COC(=O)[C@H](NC(=O)OCC2c3ccccc3-c3ccccc32)C/C=C\C[C@@H](CC(=O)N[C@@H](CO)Cc2ccccc2)C(=O)N1,7.3µM*,?,21,?,0%
C[C@H](CO)N1C[C@H](C)[C@@H](CN(C)Cc2ccc(Cl)c(Cl)c2)Oc2c(NS(=O)(=O)c3ccc(F)cc3)cccc2C1=O,?,23µM*,-82*,?,?
Cc1ccc([C@@H]2C[C@H]3CN(Cc4cccc(Cl)c4)C(=O)[C@]34CCCN24)o1,-8%,-10%,-8,4%,2%
CC1(C)Cc2ccccc2-c2nc(NCCCO)n(-c3ccccc3)c(=O)c21,23µM*,15µM*,-8,5%,1%
CC[C@@]12C(=O)N(c3ccc(OC)cc3)C(=O)N1[C@H](c1ccc(Cl)cc1)[C@@H]1C(=O)N(C3CCCCC3)C(=O)[C@@H]12,21µM*,?,?,5%,5%
CC(C)(C)c1ccc(OCc2ccc(C(=O)N/N=C/c3ccc(O)c(O)c3)cc2)cc1,1.3µM*,1.5µM*,124,26µM*,?
Cc1sc(NC(=O)c2ccco2)c(C(c2cccnc2)N2CCN(c3ccc(F)cc3)CC2)c1C (centres undefined),1.8µM*,5.8µM*,?,?,?
O=c1c(O)c(-c2ccc(O)cc2)oc2ccc(O)cc12,13µM*,13µM*,.,.,.
O=C(c1cccc(F)c1)N1CCC2(CC1)CN(c1ccccn1)C2,15µM*,?,.,.,.
NS(=O)(=O)c1cccc(NC(=O)CSc2nc3ccc(Cl)cc3[nH]2)c1,10%,?,-20,-1%,-1%
CCOCCCNC(=O)c1ccc2c(c1)N=C(CC)c1cc(Br)ccc1S2,0.037µM*,0.033µM*,-11,?,0.092µM*
COc1ccc(NC(=O)CSc2nc3ccncc3[nH]2)c(OC)c1,23µM*,9.2µM*,19,-7%,4%
CC(=O)N1CCN(C(=O)OC2CC3CC2[C@H]2CCCCN2C3=O)CC1 (some centres undefined),0%,-1%,45,19%,11%
COc1cccc(Nc2cc(C)c3ccccc3n2)c1,-10%,?,-55*,-23%,?
C/C(=N\NC(=O)c1ccc(F)cc1)c1ccccn1,0.92µM*,1µM*,-66*,?,?
COCCNC(=O)c1cc(-c2ccccc2)n(Cc2cc(C)no2)n1,-18%,-8%,-13,2%,0%
CCOC(=O)[C@]12CCCC=C1N(Cc1ccccc1)C(=O)[C@H](CC(=O)N1CCOCC1)C2,12%,7%,10,13%,2%
